Experimental findings from PubChem BioAssay (EPA / NIEHS) are described below.

Test [1] in a line: CCTE_Padilla_ZF_Score.Position: CCTE's 144 Hour Post-fertilization zebrafish Assay Score for Position, Padilla Lab (AID 2284409). A digest of the protocol:
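Wild-type zebrafish embryos (with chorions) exposed singly from 6–8 hpf in sealed wells of Hanks' solution at 26C, rinsed at 5 dpf. At 6 dpf, blinded assessors scored abnormal water-column position by brightfield stereomicroscopy, relative to DMSO.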

A short description of test [2]: CCTE_Padilla_ZF_Score.Living: CCTE's 144 Hour Post-fertilization zebrafish Assay Score for Viability, Padilla Lab (AID 2284410).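 Further: larval death at 6 dpf judged by absent heartbeat or coagulation.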 Summed up:
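Mortality at 6 dpf, judged as absent heartbeat or coagulation by two blinded observers, after sealed static exposure beginning at 6–8 hpf at 26C. Larvae were rinsed free of chemical at 5 dpf, and activity was fitted relative to DMSO.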

The nature of test [3]: CCTE_Padilla_ZF_Score.Tail: CCTE's 144 Hour Post-fertilization zebrafish Assay Score for Tail Malformation, Padilla Lab (AID 2284414). A digest of the protocol:
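Tail malformations were scored at 6 dpf by two blinded assessors under a stereo microscope. Chorionated embryos had been exposed from 6-8 hpf in sealed wells of 10% Hanks' at 26 C, then rinsed free of chemical at 5 dpf.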

Test [4] can be described thus: CCTE_Padilla_ZF_Score.Blood_pooling: CCTE's 144 Hour Post-fertilization zebrafish Assay Score for Blood Pooling, Padilla Lab (AID 2284415). A digest of the protocol:
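Blood pooling was scored at 6 dpf under a stereo microscope by two blinded assessors, fitted upward against DMSO. Single embryos were dosed at 6–8 hpf in 10% Hanks', kept sealed at 26C (14:10 h cycle) and rinsed at 5 dpf.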

Test [5] in a line: CCTE_Padilla_ZF_Score.Any: CCTE's 144 Hour Post-fertilization zebrafish Assay Score for Any Mortality or Malformation, Padilla Lab (AID 2284416). A digest of the protocol:
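Wild-type zebrafish embryos with chorions, one per well in 10% Hanks' from 6–8 hpf, dosed in sealed plates at 26 C, 14:10 h light:dark; rinsed at 5 dpf; blinded scoring at 6 dpf for death or malformation, versus DMSO.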

Test [6] deals with SRY-box transcription factor 17 (SOX17) Protein Expression, Deisenroth Lab, SOX17 (gene 64321). As to the kind of experiment: CCTE_Deisenroth_DEVTOX-GLR_Endo_SOX17: CCTE's DevTox GLR-Endo Assay Evaluation of SRY-box transcription factor 17 (SOX17) Protein Expression, Deisenroth Lab (AID 2284413). A digest of the protocol:
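Human RUES2-GLR cells carrying an inducible fluorescent reporter are differentiated in defined media for 48 h and dosed twice, 24 h apart. After fixation and nuclear staining, imaging yields SOX17+ cell percentage relative to 0.2% DMSO-treated differentiated cells.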

Test [7] relates to Brachyury (BRA) Protein Expression, TBXT (gene 6862). As to the kind of experiment: CCTE_Deisenroth_DEVTOX-GLR_Endo_BRA: CCTE's DevTox GLR-Endo Assay Evaluation of Brachyury (BRA) Protein Expression, Deisenroth Lab (AID 2284417). Summed up: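 Endpoint is the fraction of BRA reporter-positive cells over total nuclei, corrected by subtracting the 0.2% DMSO value. Chemicals (1 nM - 200 uM, 10 points) were dosed twice during 48 h differentiation of RUES2-GLR cells, read by imaging.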

Test [8] is described as follows: CCTE_Deisenroth_DEVTOX-GLR_Endo_CellCount: Viability Assessment in CCTE's DevTox GLR-Endo Assay, Deisenroth Lab (AID 2284420). Summed up: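 Percent change in nuclear-stain cell counts versus 0.2% DMSO, from high-content imaging over 5 fields per well. Over a 48 h endoderm differentiation, RUES2-GLR cells received two doses 24 h apart across a 1 nM–200 uM series, with n=4.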

Test [9] deals with SRY-box transcription factor 17 (SOX17) Protein Expression, Deisenroth Lab, SOX17 (gene 64321). Nature of the test: CCTE_Deisenroth_DEVTOX-GLR_Pluri_SOX17: CCTE's DevTox GLR-Pluri Assay Evaluation of SRY-box transcription factor 17 (SOX17) Protein Expression, Deisenroth Lab (AID 2284427; active means hit-call score of the fitted dose curve at least 0.9, where 1 is the maximum). How it is done: CCTE_Deisenroth_DEVTOX-GLR_Pluri assay is a cell-based, multiplex-readout assay that uses RUES2-GLR, a human pluripotent cell line, with measurements taken at 48 hours after chemical dosing in a 384-well microplateCCTE_Deisenroth_DEVTOX-GLR_Pluri_SOX17 is 1 of 4 assay components calculated from the CCTE_Deisenroth_DEVTOX-GLR_Pluri assay and it measures an the percentage of cells in an endoderm state. Using a type of inducible fluorescent protein reporter, gain-of-signal activity can be used to understand changes in gene expression with fluorescent microscopy. The percentage of SOX17+ cells are determined by calculating the number of SOX17+ cells divided by the cell count. To generalize the intended target to other relatable targets, this assay component is annotated to the transcription factor intended target family, where the subfamily is SRY-related HMG-box.Data from the assay component CCTE_Deisenroth_DEVTOX-GLR_Pluri_SOX17 was analyzed as 1 assay endpoint. The endpoint is the percent SOX17+ cell population minus the 0.2% DMSO control in the CCTE_Deisenroth_DEVTOX-GLR_Pluri assay. This assay endpoint can be referred to as a secondary readout since this assay has produced multiple assay endpoints where this one serves as a measure of endoderm differentiation.
All assay protocols are aligned to the DevTox GLR-Endo assay workflow. […]

Test [10] relates to SRY-box transcription factor 2 (SOX2) Protein Expression, Deisenroth Lab, SOX2 (gene 6657). As to the kind of experiment: CCTE_Deisenroth_DEVTOX-GLR_Pluri_SOX2: CCTE's DevTox GLR-Pluri Assay Evaluation of SRY-box transcription factor 2 (SOX2) Protein Expression, Deisenroth Lab (AID 2284428). A digest of the protocol: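 Percent SOX2+ cells (SOX2+ count per total cells, fluorescent imaging) in RUES2-GLR human pluripotent line, expressed relative to 0.2% DMSO. Compounds dosed twice at 24 h intervals during 48 h, 1 nM - 200 uM, 10 concentrations.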

Molecules are shown by their SMILES. Records with an inconclusive call do not appear. Active and inactive are the calls of the source. How the source made its calls, unless noted: active means hit-call score of the fitted dose curve at least 0.9, where 1 is the maximum; inactive means score below 0.9.

On to `NC(=O)C(F)(F)C(F)(F)F`, for which the outcome in test [1], in test [2], in test [3], in test [4] and in test [5] was inactive.
In the case of `O=C(O)C(F)(F)OC(F)(F)C(F)(F)OC(F)(F)C(=O)O`, the outcome in test [1], in [2], in test [3], in test [4] and in test [5] was inactive.
`FC(F)(F)C(F)(C(F)(F)F)C(F)(F)C(F)(F)CC1CO1` (stereo not given): the call in test [1], in test [2], in test [3], in test [4] and in test [5] was inactive.
Turning to `O=C(O)C(F)(OC(F)(F)C(F)(F)C(F)(F)F)C(F)(F)F` (stereo not given), the outcome in test [1], in [2], in [3], in test [4] and in [5] was inactive.
`OCC(F)(F)OC(F)(F)C(F)(F)OC(F)(F)C(F)(F)OC(F)(F)CO`: the outcome in [1], in test [3], in test [4] and in test [5] was inactive. Besides, the AC50 in test [2] is 32.1 µM (active).
With `CC(O)C(F)(F)C(F)(F)F` (stereo not given), the result in [1], in [2], in test [3], in [4] and in test [5] was inactive.
Turning to `O=C(O)C(F)(F)C(F)(F)C(=O)O`, the call in test [1], in test [2], in test [3], in test [4] and in test [5] was inactive.
For `COC(=O)C(F)(F)C(F)(F)OC(F)(C(F)(F)F)C(F)(F)OC(F)=C(F)F` (stereo not given), the result in test [1], in test [2], in test [3], in test [4] and in test [5] was inactive.
Consider `O=C(O)C=CC(F)(C(F)(F)F)C(F)(F)F`, for which the call in test [1], in test [2], in test [3], in test [4] and in [5] was inactive.
As for `O=C(O)C(F)(F)OC(F)(F)C(F)(F)OC(F)(F)F`, the molecule was called inactive in [1], in test [2], in test [3], in [4] and in test [5].
For the molecule `OCC(F)(F)OC(F)(F)C(F)(F)OC(F)(F)C(F)(F)OC(F)(F)F`, the AC50 in test [1] is 34.4 µM (active); in test [2], 88.8 µM (active); in test [3], 20.2 µM (active); in test [5], 27.5 µM (active). Also, in test [4], the result was inactive.
On to `O=S(=O)(F)C(F)(F)C(F)(F)C(F)(F)C(F)(F)C(F)(F)C(F)(F)C(F)(F)C(F)(F)F`, for which the result in test [1], in [2], in test [3], in test [4] and in test [5] was inactive.
For `C=CC(=O)OCC(F)(F)C(F)F`, the result in test [1], in test [3] and in [4] was inactive. Besides, the AC50 in test [2] is 20.7 µM (active); in test [5] it was 9.85 µM (active).
Consider `OCC(F)(F)OC(F)(F)C(F)(F)OC(F)(F)CO`, for which the result in test [1], in [2], in test [3], in test [4] and in [5] was inactive.
As to `O=P1(N(CCCl)CCCl)NCCCO1` (stereo not given), the call in [6], in [7], in test [8], in test [9] and in test [10] was inactive.
